From PubChem BioAssay (NCI)
This is part of a sample that, as a whole, favours compounds with a hit. Of some 83,000 tested, about 20% had one in any assay.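 Single-concentration screen, 48 h exposure, 96-well plates. Endpoint: percent growth. Below 10 = active.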 A number with no mark means an inactive call. Active and inactive are the calls of the source.

Assays:
Assay in all cases: NCI-60 one-dose screen, 48 h (100 = growth as untreated, 0 = no growth, -100 = all killed)
Settings in all cases: 10 µM unless noted
BT-549 breast = tested on: BT-549 breast
MDA-MB-435 melanoma = tested on: MDA-MB-435 melanoma
SW-620 colon = tested on: SW-620 colon
MCF7 breast = tested on: MCF7 breast
HCT-116 colon = tested on: HCT-116 colon
HCC-2998 colon = tested on: HCC-2998 colon
KM12 colon = tested on: KM12 colon

Structure (SMILES)	growth (BT-549 breast)	growth (MDA-MB-435 melanoma)	growth (SW-620 colon)	growth (MCF7 breast)	growth (HCT-116 colon)	growth (HCC-2998 colon)	growth (KM12 colon)
C=C1C(=O)O[C@H]2[C@H]1CC/C(COC(=O)/C=C/c1cccnc1)=C\CC[C@@]1(C)O[C@@H]21	20.5%	27.7%	-32% (active)	11.9%	-66.3% (active)	94.8%	79.4%
COc1ccc(/C=C/C(=O)C(CC2CCC2)C(=O)/C=C/c2ccc(OC)c(OC)c2)cc1OC	-23.5% (active)	-11.5% (active)	-26.3% (active)	6.93% (active)	-75.8% (active)	-80.6% (active)	-33.5% (active)
Cc1ccn2c3c(c(C(=O)O)c2c1)C(=O)c1ccccc1C3=O	58.9%	-78.2% (active)	74.1%	61.1%	82.3%	62%	66.7%
COc1ccc(Cl)c([N+](=O)[O-])c1	104%	99.6%	103%	95.5%	108%	104%	102%
CN(C)C(CNc1oc(-c2cccc3ccccc23)nc1C#N)c1ccco1 (stereo not drawn)	91.4%	97.4%	103%	87.8%	89.3%	105%	97.4%
CC(=O)Nc1ccc2c(c1)Cc1cc(F)ccc1-2	93.8%	107%	105%	82.2%	102%	94.3%	95.6%
O=C1NN(c2ccccc2)C(c2ccc(Cl)cc2)N2CCC[C@H]12 (stereo partly drawn)	117%	99.2%	87.3%	79.9%	99.7%	88.1%	94.9%
COc1cccc2c1-c1ccccc1C2=O	-0.0616% (active)	-48.2% (active)	26.7%	24%	12.9%	30.8%	36%
C[C@]12CC[C@@H]3c4ccc(O)cc4CC[C@H]3[C@@H]1C[C@H](O)C2	79.1%	0.155% (active)	33.9%	61%	49.1%	87.6%	76.3%
CCOC(=O)c1c(C)nc2c(c1N)CC(=O)N2CCc1ccccc1	-17.1% (active)	8.84% (active)	-67.5% (active)	11.8%	6.98% (active)	64.4%	16.1%
COc1cc(NCC(=O)Nc2cc(Nc3cccc(C(F)(F)F)c3)ncn2)c(Cl)c(OC)c1Cl	88.9%	102%	104%	85.8%	87.4%	103%	92.3%
NS(=O)(=O)c1ccc(C2C3=C(CCCC3=O)OC3=C2C(=O)c2ccccc2C3=O)cc1 (stereo not drawn)	-99.8% (active)	-93% (active)	-45.4% (active)	-61.5% (active)	-73.6% (active)	-61.4% (active)	-29.1% (active)
C=C1C(=O)O[C@H]2[C@H]1CC/C(COC(=O)Nc1nc3ccccc3[nH]1)=C\CC[C@@]1(C)O[C@@H]21	77.3%	45.8%	16.4%	20.1%	12%	102%	94.9%
O=C(O)C(C(=O)O)c1cccc2ccccc12	102%	102%	99.1%	98.1%	102%	104%	109%
O=C(Nc1cccc(-c2cccc(F)c2)c1)C1CCN(Cc2cccc3cccnc23)CC1	76.3%	35%	43.3%	19.9%	33.8%	-70.4% (active)	53.3%
S=c1ssnc1-c1cc2ccccc2o1	103%	57%	71.5%	65.5%	59.5%	98.3%	81.6%
O=C(NC[C@H](O)CN1CCc2ccccc2C1)c1cc(NC2COC2)ncn1	97.8%	95.1%	93.8%	80.2%	86.7%	98.8%	98.1%

Structure (SMILES)	growth (BT-549 breast)	growth (MDA-MB-435 melanoma)	growth (SW-620 colon)	growth (MCF7 breast)	growth (HCT-116 colon)	growth (HCC-2998 colon)	growth (KM12 colon)
COc1cc(C2CC(c3ccc(Nc4nc(NCCO)nc(NCCO)n4)cc3)=NN2c2cc(Cl)cc(Cl)c2)cc(OC)c1OC (stereo not drawn)	-27.2% (active)	-15.9% (active)	-4.18% (active)	-60.9% (active)	9.76% (active)	24.4%	-25.6% (active)
CC1(c2ccccc2Cl)NC(=O)NC1=O (stereo not drawn)	99%	105%	102%	96.9%	107%	92.3%	109%
Nc1cc(N)nc(SCC(=O)O)n1	109%	109%	104%	105%	99.1%	101%	104%
COc1cc(-c2csc(NC(=O)Nc3ccc(Cl)cc3)n2)cc(OC)c1OC	31.9%	18.1%	42.1%	8.71% (active)	17.8%	38.9%	13.4%
CCOC(=O)c1cnn(-c2nc(-c3ccc(F)cc3)c(C#N)c(N3CCOCC3)n2)c1N	95.6%	99.1%	104%	89.9%	99.5%	111%	105%
COC(=O)c1ccc(NC(=O)CSc2nc(-c3ccc(F)cc3)nc3ccccc23)cc1	81.5%	68.1%	79.6%	61.1%	49.8%	102%	73.9%
CC(=O)Nc1c(C(=O)Nc2ccccc2)sc2nc3c(cc12)C(OC(C)=O)CCC3 (stereo not drawn)	83.6%	35.3%	97.4%	97.6%	104%	68.7%	80.2%
O=CN1N=C(c2ccc3c(c2)OCO3)CC1c1cccc(Nc2ccnc3cc(C(F)(F)F)ccc23)c1 (stereo not drawn)	75%	40.6%	95.1%	68.2%	74.5%	93.6%	66.6%
COc1cc2cc(c1Cl)N(C)C(=O)C[C@H](OC(=O)[C@H](C)N(C)C(=O)CCS)C[C@]1(C)O[C@H]1[C@H](C)[C@@H]1C[C@@](O)(NC(=O)O1)[C@H](OC)/C=C/C=C(\C)C2	21.9%	-16.4% (active)	18.5%	11.4%	2.39% (active)	8.58% (active)	16.1%
OCCNc1nc(NCCO)nc(Nc2ccc(C3=NN(c4cc(Cl)cc(Cl)c4)C(c4ccc(C(F)(F)F)cc4)C3)cc2)n1 (stereo not drawn)	60.8%	42.1%	60.1%	10.7%	32.7%	45.1%	26%
C=C(C)[C@@H]1CC[C@]2(C(=O)O)CC[C@]3(C)[C@H](CC[C@@H]4[C@@]5(C)C[C@@H](CC#Cc6ccccc6)C(=O)C(C)(C)[C@@H]5CC[C@]43C)[C@@H]12	40.7%	66.8%	27.3%	15.5%	9.07% (active)	29%	27.9%
Cc1nc2sc(C(=O)Nc3cccc4ccccc34)c(N)c2cc1C(C)O (stereo not drawn)	26.2%	-33.7% (active)	30.5%	17.8%	8.51% (active)	15.7%	18.2%
COc1ccc(/C=C(/C(=O)N2CCCC2)c2cc(OC)c(OC)c(OC)c2)cc1	61.1%	-18.3% (active)	22.1%	24.8%	23.8%	80.1%	31.9%
COC(=O)c1cncc(C(=O)Nc2ccc(-n3cnc4ccccc43)cc2)c1	96.1%	105%	112%	84.7%	103%	116%	88.4%
CCCCn1c(=O)c(/C=C/C(=O)/C=C/c2ccc(O)c(OC)c2)cc2ccc(Cl)cc21	11.4%	2.81% (active)	16.1%	46.3%	-55.5% (active)	33.3%	6.78% (active)
COc1ccc(C2C(c3ccccc3)C(=O)N2c2cc(OC)c(OC)c(OC)c2)cc1I (stereo not drawn)	12%	2.2% (active)	23.7%	8.53% (active)	3.14% (active)	31.8%	15.3%
O=C(O)COc1ccc2c(=O)c3sc4c(=O)c5ccccc5c(=O)c4c3c(=O)c2c1	-97% (active)	-88.6% (active)	10.1%	-57% (active)	24.9%	-21.1% (active)	51.5%
